The whole screen tested about 76,000 compounds, of which about 1,200 (1.6%) were called active. Entries that show only a call come without a potency. About 4% were inconclusive and are not listed. Calls come from the whole dose curve. Many of the other results were omitted from the sample, so actives are more common in it than they were.
These compounds were tested against Atrial natriuretic peptide receptor 1 (Homo sapiens) (UniProt P16066) (assay: Natriuretic polypeptide receptor (hNpr1) antagonism - Primary qHTS). Conditions: HEK293 hNpr1 GloSensor cGMP, ANP-stimulated luminescence; series mostly up to 46.3 µM.
Procedure, shortened: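 Compound pre-incubated 30 min at room temperature on GloSensor-loaded HEK293 cells stably carrying hNpr1 and the pGS-40F cGMP biosensor. Stimulation uses hNppA at 0.1 nM final; luminescence is taken at baseline and 20 min post-agonist.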
Note: nearly all actives have a fitted effect of over 60% in size.
Potency is the fitted concentration of half-maximal effect.

Atrial natriuretic peptide receptor 1 (Homo sapiens), sequence (P16066 whole entry, looked up): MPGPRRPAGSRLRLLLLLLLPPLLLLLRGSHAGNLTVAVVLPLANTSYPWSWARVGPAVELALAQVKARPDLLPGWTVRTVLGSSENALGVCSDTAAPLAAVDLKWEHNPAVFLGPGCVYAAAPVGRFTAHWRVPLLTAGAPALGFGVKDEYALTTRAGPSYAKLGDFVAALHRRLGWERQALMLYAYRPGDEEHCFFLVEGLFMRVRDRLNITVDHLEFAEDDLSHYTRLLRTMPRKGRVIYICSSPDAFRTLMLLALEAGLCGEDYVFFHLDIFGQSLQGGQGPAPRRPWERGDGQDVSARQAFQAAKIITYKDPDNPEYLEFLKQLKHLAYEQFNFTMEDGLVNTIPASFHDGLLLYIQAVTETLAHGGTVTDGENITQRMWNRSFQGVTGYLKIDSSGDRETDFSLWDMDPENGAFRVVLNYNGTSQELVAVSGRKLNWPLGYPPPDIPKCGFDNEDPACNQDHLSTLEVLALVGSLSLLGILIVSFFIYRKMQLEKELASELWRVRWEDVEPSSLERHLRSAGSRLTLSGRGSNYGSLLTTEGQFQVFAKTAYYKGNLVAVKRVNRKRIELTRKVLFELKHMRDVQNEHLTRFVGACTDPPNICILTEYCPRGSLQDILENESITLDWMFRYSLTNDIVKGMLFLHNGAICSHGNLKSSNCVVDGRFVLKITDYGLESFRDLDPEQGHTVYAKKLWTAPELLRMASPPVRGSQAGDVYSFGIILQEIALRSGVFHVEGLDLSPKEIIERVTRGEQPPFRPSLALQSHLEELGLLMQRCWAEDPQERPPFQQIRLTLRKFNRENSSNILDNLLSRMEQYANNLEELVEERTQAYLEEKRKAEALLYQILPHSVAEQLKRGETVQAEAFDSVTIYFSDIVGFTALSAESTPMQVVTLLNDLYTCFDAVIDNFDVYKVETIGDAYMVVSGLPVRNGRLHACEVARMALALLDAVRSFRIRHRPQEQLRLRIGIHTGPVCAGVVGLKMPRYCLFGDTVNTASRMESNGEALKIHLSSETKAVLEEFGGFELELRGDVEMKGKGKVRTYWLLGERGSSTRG

Compound | Potency
O=C1c2cnc(-c3ccc(Cl)cc3)nc2OCCN1Cc1ccccc1 | 31.6 µM (active)
COc1cccc(CN2CCN(Cc3ncccc3C)CC2)c1O | inactive
CC(C)c1cc(C2CCCN2CCC(=O)Nc2ccc(C(N)=O)cc2)no1 (stereo unspecified) | inactive
Cc1nn(-c2cccc(Br)c2)c(C)c1[C@@H]1C=C[C@@H](NS(=O)(=O)c2ccccc2)C1 | inactive
COCC(=O)NC[C@H]1O[C@@H](CO)[C@@H](O)[C@H]1N1CCN(c2ccc(F)cc2)CC1 | inactive
COc1ccccc1Nc1ncc2c(n1)CN(C(=O)COc1ccccc1)CCN2 | inactive
O=c1c2c(n(Cc3ccccc3)n1-c1ccccc1)CN(Cc1ccn[nH]1)CC2 | inactive
CN(C)C(=O)c1cccnc1OC1CCN(S(=O)(=O)c2ccc3c(c2)CCCC3)C1 (stereo unspecified) | inactive
O=C(c1nc2c(o1)CCN(Cc1ccccc1F)CC2)N1CCOCC1 | inactive
COc1ccccc1Nc1cnc2ccc(N(C)Cc3cccnc3)nn12 | 25.1 µM (active)
CCc1nc(-c2c3n(c(=O)n(CCc4ccc(OC)cc4)c2=O)CCCC3)no1 | inactive
OC1(Cc2cc(-c3ccccc3)no2)CCN(c2ncncn2)CC1 | 3.55 µM (active)
O=c1n(CC2CC2)nc2n1CCC(NS(=O)(=O)c1cccc(F)c1)CC2 (stereo unspecified) | inactive
COCC1CN(C(C)=O)CC12CCN(Cc1ccccc1OC)CC2 (stereo unspecified) | inactive
Cc1nn(Cc2ccccc2)c(C)c1[C@@H]1C=C[C@@H](NC(=O)NC(C)C)C1 | inactive
O=C(c1nc2ccccc2[nH]1)N1CCNc2cnc(Nc3ccc(-n4ccnc4)cc3)nc2C1 | inactive
CCC(C)NC(=O)CN1C(=O)NC2(CCC(C(C)(C)C)CC2)C1=O (stereo unspecified) | inactive
O=C(Nc1ccccc1)c1nc2c(o1)CCN(Cc1cccc(Cl)c1)CC2 | 11.2 µM (active)
COc1ccccc1CNC(=O)CCC[C@@H]1[C@H]2CCCN3CCC[C@@H](CN1C(=O)c1ccccc1)[C@@H]23 | inactive
CC(C)CCN1CCC2(CC1)C(=O)NCN2Cc1ccc(Cl)cc1 | inactive
COc1cccc(CN2CCc3c(cc(C(=O)NCCN4CCCCC4)n3C)C2)c1 | inactive
CN(CCc1cn[nH]c1)c1ccc(-c2nc(-c3ccccc3F)no2)cn1 | 8.91 µM (active)
COc1ccc(NC(=O)N[C@@H]2C=C[C@@H](c3c(C)nn(-c4ccc(C(C)(C)C)cc4)c3C)C2)cc1 | inactive
O=C(NC(C(=O)N1CCCCC1)C1CCN(C(=O)c2ccc(Cl)cc2)CC1)c1ccccc1 (stereo unspecified) | inactive

Compound | Potency
Cc1nn2c(c1-c1ccccc1-c1ccccc1)N(C(=O)CN1CCOCC1)CCC2 | inactive
O=C(NC[C@H]1O[C@H](Cc2cc(-c3ccccc3)on2)CC[C@@H]1O)C1CCC1 | inactive
Cc1ccc(-c2ncc(C(=O)Nc3ccccc3C)c(-c3ccncc3)n2)cc1 | inactive
COc1ccc(CN2C(=O)CO[C@H]3CN(Cc4ccc5c(c4)OCO5)C[C@H]32)cc1 | 31.6 µM (active)
CC(C)N1C(=O)OCC12CCN(C(=O)c1ccc(Oc3ccccc3)cc1)C2 (stereo unspecified) | inactive
Cc1cccc(OCC(=O)N2CCN(c3cc(C(F)(F)F)nc(C)n3)CC2)c1 | inactive
COc1ccc(-c2cc(N3CCCC(NC(=O)c4cc(F)ccc4Cl)C3)n[nH]2)cc1 (stereo unspecified) | inactive
CCC(=O)N1CCc2oc(C)c(C(=O)NCCN(C)C)c2C1 | inactive
CC(C)(C)c1csc(NC(=O)c2ccc3c(c2)OCCN(C2CCC2)C3)n1 | 31.6 µM (active)
COc1cccc(-c2cc(-c3nc(C4CCOC4)no3)[nH]n2)c1 (stereo unspecified) | inactive
c1ccc(Nc2cnc3ccc(-n4ccnc4)nn23)cc1 | inactive
Cc1ccc(OCc2nc(C3CCN(C(=O)c4noc(C)c4CN4CCCCC4)CC3)no2)cc1 | inactive
O=C(c1ccoc1)N1CCCC(c2nc(CCOCC3CCCC3)no2)C1 (stereo unspecified) | inactive
CC1(C)C[C@H](NC(=O)c2ccc(C#N)cc2)[C@@]2(CCC(=O)NCCc3c[nH]c4ccccc34)CC[C@](C)(O)C[C@@H]12 | inactive
CCn1nccc1C(=O)N1CCCCCNC(=O)[C@H]2C[C@H](C(=O)N3CCc4ccccc4C3)C[C@H]21 | inactive
Cc1c[nH]c(CN2CCCC(CCc3ccc(F)cc3F)C2)c(C)c1=O (stereo unspecified) | 2.51 µM (active)
COc1ccc(CN2C(=O)CO[C@H]3CN(C(=O)C4CC4)C[C@H]32)cc1 | inactive
O=C(Nc1ccc(C(F)(F)F)cc1)N[C@@H]1C[C@H](CO)[C@@H](O)[C@H]1O | inactive
CCOc1ccccc1C(=O)N1CCC(c2n[nH]c(=O)n2-c2ccc(C)cc2)CC1 | inactive
CC1Oc2ccc(NC(=O)c3ccc([N+](=O)[O-])cc3)cc2CN(Cc2ccccc2)C1=O (stereo unspecified) | inactive
O=c1[nH]c(C2CCN(Cc3ccccc3)CC2)nc2ccc(F)cc12 | inactive
Cc1cc(-c2cn(C)c(=O)n3cc(COc4ccccc4)nc23)ccn1 | 25.1 µM (active)
COc1ccc(C(=O)N2CCC(Cc3nc(-c4cnccn4)no3)CC2)cc1 | inactive
COc1ccc(-c2noc([C@@H]3CCCN3C(=O)CCc3ccccc3)n2)cc1 | inactive

Compound | Potency
COc1ccc(C)cc1NC(=O)Cn1nc2n(c1=O)CCCC2 | inactive
Cc1cnc(CC2CCN(C(=O)c3cccc4[nH]ccc34)CC2)n1CC1CC1 | inactive
CC(=O)N1CCC(N2C[C@H](O)C[C@H]2C(=O)NC2CCCCC2)CC1 | inactive
CN(C)c1cc(N2C[C@@H](CN3CCOCC3)C[C@H](CO)C2)ncn1 | inactive
CN(C(=O)Cc1c[nH]c2ncc(-c3cnn(C)c3)cc12)c1ccccc1 | inactive
CN(C)c1ccc(C(=O)NCc2nnc3cc(-c4nc(C5CC5)no4)ccn23)cc1 | inactive
COc1ccc(OCC2(C)COc3ccc(C(=O)NC4CCOCC4)cc3N2)cc1 (stereo unspecified) | inactive
Cc1nc(-c2ccncc2)ncc1C(C)Nc1ncnc(C)c1C (stereo unspecified) | 10 µM (active)
Cc1ccc(OCc2nc(C3CCN(C(=O)CCc4nc5ccc(Cl)cc5[nH]4)CC3)no2)cc1 | 11.2 µM (active)
CN(C)Cc1nnc(C2CC(NC(=O)c3cn4cccnc4n3)C2)n1C (stereo unspecified) | inactive
COC(=O)N1CCCc2nc(C)nc(-c3ccc(O)cc3)c2C1 | inactive
Cc1ccc(CC(=O)N2CCC(Cc3nc(-c4cnccn4)no3)CC2)cc1 | inactive
Cc1nn2c(c1-c1ccccc1-c1ccccc1)N(CC1CC1)CCC2 | 2.82 µM (active)
COCCN1CCCCCC(O)c2cc(C(=O)Nc3cccc(OC)c3)ccc21 (stereo unspecified) | inactive
Cc1ccccc1CC(=O)N1CCC[C@H]1c1nc(-c2ccccc2Cl)no1 | inactive
COc1ccc(CNC(=O)N2CCC3(CC2)CC(N(C(C)=O)C2CC2)CCO3)cc1 (stereo unspecified) | inactive
O=C(Nc1ccccc1)N1CCCCC1c1noc(COc2ccc(F)cc2)n1 (stereo unspecified) | inactive
OCC1(CN2CCCC2)CCN(Cc2cccc(Cn3cccn3)c2)CC1 | inactive
COc1ccc(CN2CCN(c3noc(C(C)C)n3)CC2CCO)cc1C (stereo unspecified) | inactive
CC(=O)NC1(C)CN(Cc2ccc(-c3ccc4c(ccn4C)c3)s2)C1 | 8.91 µM (active)
Cc1nn(-c2cccc(Br)c2)c(C)c1[C@@H]1C=C[C@@H](NC(=O)CC2(CC(=O)O)CCCC2)C1 | inactive
O=C(c1ccno1)N1C[C@@H]2OCC(=O)N(c3ccccc3)[C@@H]2C1 | inactive
COc1ccc(-c2nc3c(c(=O)[nH]2)CCN(C(=O)Cc2ccc(OC)c(Cl)c2)C3)cc1 | inactive
Cc1nn(Cc2ccccc2)c(C)c1[C@@H]1C=C[C@@H](NC(=O)NC2CCCCC2)C1 | inactive

Compound | Potency
Cc1ccoc1C(=O)N1CCC(C2CCN(Cc3cccc(F)c3F)CC2)C1 (stereo unspecified) | inactive
O=C(c1cccc(F)c1)N1CCCC(CN2CCOCC2)CC1 (stereo unspecified) | inactive
O=C(c1ccccn1)N1CC(Oc2ccc(-c3noc(C4CC4)n3)cc2)C1 | 14.1 µM (active)
COCC(=O)N1CCCC(c2nc(-c3ccc(C)nn3)no2)C1 (stereo unspecified) | inactive
CN(Cc1csc(-c2ccccc2)n1)c1cc(C2CC(O)C2)nc(N)n1 (stereo unspecified) | 2.51 µM (active)
O=C(c1cccc(F)c1)N1CCCC(c2nccn2Cc2cscn2)C1 (stereo unspecified) | inactive
COc1cccc(NC(=O)Cn2c(N(C)Cc3ccccc3)nc(C)cc2=O)c1 | 10 µM (active)
COc1ccc(CC(=O)N2CCC3(CC2)CC(O)CCO3)cc1OC (stereo unspecified) | inactive
CC(Cn1cncn1)Nc1nc(-c2ccncc2)nc2c1cnn2C (stereo unspecified) | inactive
CCCNc1ccc2nnc(C)n2n1 | inactive
O=C(c1cccc(O)c1)N1CCNc2cnc(Nc3cccc(F)c3)nc2C1 | 22.4 µM (active)
Cn1cnc(S(=O)(=O)N2CCCC(Cc3noc(-c4cnccn4)n3)C2)c1 (stereo unspecified) | inactive
COc1ccc(-c2noc(CC3CCN(C(=O)Cc4ccc(C)cc4)CC3)n2)cc1 | 15.8 µM (active)
Cc1cc(C(=O)N2CCC3(CC2)CC(C(=O)N2CCOCC2)N(C)C3)nn1C (stereo unspecified) | inactive
COCCC(=O)N1CCC2(CC1)CC(C(=O)N1CCOCC1)N(C)C2 (stereo unspecified) | inactive
Cc1c(C(=O)N2CCCn3nc(C(C)O)cc3C2)sc2nc[nH]c(=O)c12 (stereo unspecified) | inactive
O=C(NCc1ccc(Cl)cc1)c1cccn2nccc12 | inactive
COCCOC1CCN(C(=O)c2[nH]nc3c2COc2ccccc2-3)CC1 | inactive
Cc1noc(C)c1C(=O)N1CCCC(CCc2ccc(F)cc2F)C1 (stereo unspecified) | inactive
C1CCC(COCCc2noc(C3CNC3)n2)C1 | 12.6 µM (active)
COc1cccc(NC(=O)Cn2c(-c3ccccc3)nc(C)cc2=O)c1 | inactive
O=C1NCCOCCCN(C(=O)CC2CCCC2)[C@H]2CCC[C@@H]12 | inactive
COc1ccc(C2Cn3nnc(C(=O)N4CCN(C(=O)c5cccc(Cl)c5)CC4)c3CO2)cc1 (stereo unspecified) | 7.08 µM (active)
Cc1ccc(NC(=O)Cn2ccn3nc4c(c3c2=O)CC(C)CC4)cc1Cl (stereo unspecified) | inactive

From PubChem BioAssay AID1347048 (National Center for Advancing Translational Sciences (NCATS), 2019)
